Test results taken from PubChem BioAssay.
Activity calls are given as the source filed them.

How the values were obtained:
[1] = test system: Plasmodium falciparum Sir2 (PF13_0152, Sir2A); experiment: pfSir2 binders on small-molecule microarrays, primary screen, biochemical, small-molecule microarray, 635 nm fluorescence (AID 1098); details: small-molecule microarray binding, fluorescence 635 nm; higher = more signal;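 further: score merges spot fluorescence intensity with its signal-to-noise ratio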
[2] = small-molecule microarray binders of probe aDKK1, primary screen, biochemical, biotinylated probe, 635/667 nm fluorescence (AID 1099); details: higher = more signal;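 further: score merges 667nm spot fluorescence with signal to noise across triplicate slides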
[3] = small-molecule microarray binders of probe aCHRDL2, primary screen, biochemical, biotinylated probe, 635/667 nm fluorescence (AID 1100); details: higher = more signal
[4] = splicing luciferase reporter signal modulators, primary screen, spliceosome inhibition project, cell-based, HEK293, splice +/- reporter (AID 1101); details: luminescence, 24 h, higher = more signal, called active from +8 up or from −8 down;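 further: HEK293 cells carrying a splicing-competent luciferase reporter gene; test concentration not given here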
[5] = molecular target: Fibroblast growth factor 10 (Homo sapiens) (UniProt O15520); experiment: FGF10 binders on small-molecule microarrays, primary screen, biochemical, small-molecule microarray, 635 nm fluorescence (AID 1102); details: FGF10 binding, fluorescence 635 nm, higher = more signal
Sequence of Fibroblast growth factor 10 (Homo sapiens) (O15520 whole entry, looked up): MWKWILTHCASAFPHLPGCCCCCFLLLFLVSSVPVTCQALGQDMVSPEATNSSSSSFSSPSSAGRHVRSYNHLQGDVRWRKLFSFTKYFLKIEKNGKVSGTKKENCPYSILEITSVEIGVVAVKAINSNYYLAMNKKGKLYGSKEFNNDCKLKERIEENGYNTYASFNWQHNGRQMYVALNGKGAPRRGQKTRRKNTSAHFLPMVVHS

[6] = test system: glycogen synthase kinase-3 (GSK3A per assay name; protocol says GSK3B); experiment: GSK3 binders on small-molecule microarrays, primary screen, biochemical, small-molecule microarray, 635 nm fluorescence, GSK3A (AID 1103); details: small-molecule microarray binding, fluorescence 635 nm; higher = more signal; further: the record names both GSK3A and GSK3B
[7] = molecular target: Epidermal growth factor receptor (Homo sapiens) (UniProt P00533); experiment: EGFR binders on small-molecule microarrays, primary screen, biochemical, small-molecule microarray, 635 nm fluorescence (AID 1104); details: EGFR binding, higher = more signal;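 further: score merges 667 nm emission intensity with spot signal to noise over triplicate slides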
Sequence of Epidermal growth factor receptor (Homo sapiens) (P00533 whole entry, looked up): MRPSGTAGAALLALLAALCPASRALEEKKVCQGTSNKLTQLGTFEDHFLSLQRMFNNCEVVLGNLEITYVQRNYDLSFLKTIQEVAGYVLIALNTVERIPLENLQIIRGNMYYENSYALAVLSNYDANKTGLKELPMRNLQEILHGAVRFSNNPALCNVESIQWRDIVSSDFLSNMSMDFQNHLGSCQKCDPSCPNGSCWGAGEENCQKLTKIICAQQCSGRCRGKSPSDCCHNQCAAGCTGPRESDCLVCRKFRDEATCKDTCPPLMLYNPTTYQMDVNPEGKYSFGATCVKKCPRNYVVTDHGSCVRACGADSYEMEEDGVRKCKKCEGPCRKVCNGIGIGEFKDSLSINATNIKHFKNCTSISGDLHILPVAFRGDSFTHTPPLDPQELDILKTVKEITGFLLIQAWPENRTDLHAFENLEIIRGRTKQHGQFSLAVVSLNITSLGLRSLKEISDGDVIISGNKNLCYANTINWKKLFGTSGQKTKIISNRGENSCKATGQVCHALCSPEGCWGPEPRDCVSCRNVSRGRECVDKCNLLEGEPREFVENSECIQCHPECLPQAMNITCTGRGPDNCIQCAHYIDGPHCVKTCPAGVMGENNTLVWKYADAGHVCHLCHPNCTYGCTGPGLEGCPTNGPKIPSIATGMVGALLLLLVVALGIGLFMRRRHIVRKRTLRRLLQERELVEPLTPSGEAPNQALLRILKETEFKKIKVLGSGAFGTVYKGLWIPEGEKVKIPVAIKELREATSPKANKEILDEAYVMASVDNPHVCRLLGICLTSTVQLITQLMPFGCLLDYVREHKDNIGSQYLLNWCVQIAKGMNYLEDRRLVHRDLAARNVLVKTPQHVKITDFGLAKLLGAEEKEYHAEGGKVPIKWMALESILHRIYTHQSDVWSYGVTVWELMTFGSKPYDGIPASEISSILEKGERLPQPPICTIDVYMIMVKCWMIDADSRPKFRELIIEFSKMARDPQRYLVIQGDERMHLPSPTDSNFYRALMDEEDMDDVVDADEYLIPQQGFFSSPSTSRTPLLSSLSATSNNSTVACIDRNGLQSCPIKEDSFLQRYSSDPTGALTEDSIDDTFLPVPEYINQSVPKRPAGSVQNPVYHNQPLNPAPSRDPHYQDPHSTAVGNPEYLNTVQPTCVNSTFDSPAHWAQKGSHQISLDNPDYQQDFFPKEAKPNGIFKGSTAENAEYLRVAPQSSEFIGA

[8] = molecular target: Follistatin-related protein 3 (Homo sapiens) (UniProt O95633); experiment: FSTL3 binders on small-molecule microarrays, primary screen, biochemical, small-molecule microarray, 635 nm fluorescence (AID 1105); details: FSTL3 binding, higher = more signal;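 further: score merges emission near 667 nm and signal to noise per printed spot across three slides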
Sequence of Follistatin-related protein 3 (Homo sapiens) (O95633 whole entry, looked up): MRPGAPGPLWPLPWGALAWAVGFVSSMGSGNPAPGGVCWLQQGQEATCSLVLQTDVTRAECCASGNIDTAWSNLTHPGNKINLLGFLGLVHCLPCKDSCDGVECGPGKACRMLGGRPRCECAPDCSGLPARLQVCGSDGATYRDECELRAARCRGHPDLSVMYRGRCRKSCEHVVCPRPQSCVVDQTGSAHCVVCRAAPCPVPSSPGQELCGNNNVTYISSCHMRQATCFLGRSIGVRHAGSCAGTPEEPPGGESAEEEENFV

[9] = molecular target: Dickkopf-related protein 1 (Homo sapiens) (UniProt O94907); experiment: DKK1 binders on small-molecule microarrays, primary screen, biochemical, small-molecule microarray, 635 nm fluorescence scan (AID 1106); details: DKK1 binding, higher = more signal;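 further: score merges emission near 667 nm with signal to noise over three replicate slides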
Sequence of Dickkopf-related protein 1 (Homo sapiens) (O94907 whole entry, looked up): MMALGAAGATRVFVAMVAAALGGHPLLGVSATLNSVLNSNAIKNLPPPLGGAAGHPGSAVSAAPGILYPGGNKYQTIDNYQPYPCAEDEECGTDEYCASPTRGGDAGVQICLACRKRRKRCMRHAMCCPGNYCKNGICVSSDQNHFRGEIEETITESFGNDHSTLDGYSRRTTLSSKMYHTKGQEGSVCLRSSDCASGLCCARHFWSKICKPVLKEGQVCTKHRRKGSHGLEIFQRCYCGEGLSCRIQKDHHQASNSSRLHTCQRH

[10] = test system: Inhibin beta A chain (activin A); experiment: INHBA (activin A) binders on microarrays, primary screen, biochemical, small-molecule microarray, 635 nm fluorescence scan (AID 1107); details: small-molecule microarray binding, higher = more signal;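 further: mouse activin A protein probed at 4.33 µg/mL on printed slides; score merges bound-protein fluorescence near 667 nm with spot signal-to-noise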
[11] = test system: Human papillomavirus type 1a protein E7 (residues 44-93); experiment: HPV1a E7 fragment binders on microarrays, primary screen, biochemical, small-molecule microarray, residues 44-93, 635 nm fluorescence (AID 1108); details: small-molecule microarray binding, fluorescence 635 nm; higher = more signal;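 further: E7 fragment applied at 1 µg/mL in TBST for 1 h at 4 C; score combines spot fluorescence with its signal to noise ratio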
[12] = modulators of HCV replicon luciferase signal, primary screen, HCV replication inhibitor project, Huh7 cells, luciferase reporter (AID 1109); details: 48 h, higher = more signal;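 further: huh7 hepatoma cells harbouring a luciferase neomycin HCV replicon reporter; luciferase luminescence as measure of HCV replicon replication; test concentration not given here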
[13] = molecular target: Left-right determination factor 2 (Homo sapiens) (UniProt O00292); experiment: LEFTY2 binders on small-molecule microarrays, primary screen, biochemical, small-molecule microarray, 635 nm fluorescence scan (AID 1110); details: LEFTY2 binding, higher = more signal
Sequence of Left-right determination factor 2 (Homo sapiens) (O00292 whole entry, looked up): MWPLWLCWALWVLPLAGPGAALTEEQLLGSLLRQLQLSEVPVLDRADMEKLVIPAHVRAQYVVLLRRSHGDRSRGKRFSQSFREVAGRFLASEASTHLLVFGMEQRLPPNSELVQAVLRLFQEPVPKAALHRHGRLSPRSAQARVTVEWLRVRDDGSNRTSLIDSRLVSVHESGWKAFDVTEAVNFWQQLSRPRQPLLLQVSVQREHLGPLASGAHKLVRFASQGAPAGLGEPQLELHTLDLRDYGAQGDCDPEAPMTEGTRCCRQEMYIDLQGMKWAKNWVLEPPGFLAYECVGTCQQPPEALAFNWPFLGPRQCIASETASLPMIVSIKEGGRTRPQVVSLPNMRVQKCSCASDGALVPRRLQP

[14] = molecular target: Calmodulin-1 (Homo sapiens) (UniProt P0DP23); experiment: CALM1 binders on microarrays, EGTA buffer, profiling panel, biochemical, small-molecule microarray, Cy5-labelled CALM1 (AID 1111); details: Cy5-CALM1 binding fluorescence, higher = more signal;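 further: labelled calmodulin applied in Tris saline Tween buffer holding calcium plus EGTA and DTT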
[15] = molecular target: Calmodulin-1 (Homo sapiens) (UniProt P0DP23); experiment: calcium-bound CALM1 binders on microarrays, profiling panel, artefact control for SMM control-protein annotation, biochemical, small-molecule microarray, Cy5-labelled CALM1, plus calcium (AID 1112); details: Cy5-CALM1 binding fluorescence, higher = more signal;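 further: score merges spot fluorescence with signal to noise from triplicate slides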
[16] = small-molecule microarray binders of probe aWnt5a, primary screen, biochemical, biotinylated probe, 635/667 nm fluorescence (AID 1113); details: higher = more signal;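 further: score merges 667 nm fluorescence intensity with signal-to-noise per printed feature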
[17] = small-molecule microarray binders of probe aShh, primary screen, biochemical, biotinylated probe, 635/667 nm fluorescence (AID 1114); details: higher = more signal;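 further: probe is biotin-labelled aShh protein from a stem cell growth factor screen; measures binding of labelled protein to compounds printed on the slide; score merges feature fluorescence at 667 nm with signal-to-noise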
[18] = small-molecule microarray binders of probe aNog, primary screen, biochemical, biotinylated probe, 635/667 nm fluorescence (AID 1115); details: higher = more signal;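 further: probe is biotinylated aNog protein used at 0.15 µg/mL for 1 h at 4 C; z-score combines 667 nm fluorescence of each spot with its signal to noise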
[19] = molecular target: Torsin-1A-interacting protein 1 (Homo sapiens) (UniProt Q5JTV8); experiment: LAP1 binders from COS7 cell lysate, primary screen, small-molecule microarray, 635/667 nm fluorescence (AID 1116); details: COS7-hLAP1 lysate binding, 635 nm fluorescence, higher = more signal
Sequence of Torsin-1A-interacting protein 1 (Homo sapiens) (Q5JTV8 whole entry, looked up): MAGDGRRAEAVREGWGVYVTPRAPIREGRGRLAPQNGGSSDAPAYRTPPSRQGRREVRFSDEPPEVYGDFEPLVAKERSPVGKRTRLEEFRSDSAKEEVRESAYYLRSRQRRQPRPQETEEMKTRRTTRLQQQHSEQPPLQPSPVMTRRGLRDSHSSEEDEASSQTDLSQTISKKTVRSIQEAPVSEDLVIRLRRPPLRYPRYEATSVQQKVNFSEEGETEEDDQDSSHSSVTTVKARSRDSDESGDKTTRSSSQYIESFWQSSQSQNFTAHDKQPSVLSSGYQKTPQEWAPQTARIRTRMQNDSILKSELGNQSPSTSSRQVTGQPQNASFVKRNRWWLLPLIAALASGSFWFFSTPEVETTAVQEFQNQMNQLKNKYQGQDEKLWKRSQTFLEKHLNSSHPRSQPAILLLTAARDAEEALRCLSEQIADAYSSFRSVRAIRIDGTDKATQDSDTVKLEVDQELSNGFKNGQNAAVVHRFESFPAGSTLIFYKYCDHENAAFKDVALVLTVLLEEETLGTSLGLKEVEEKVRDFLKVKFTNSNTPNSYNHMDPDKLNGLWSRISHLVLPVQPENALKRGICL

[20] = molecular target: Alpha-bungarotoxin (Bungarus multicinctus) (UniProt P60615); experiment: alpha-bungarotoxin binders on microarray, profiling panel, artefact control for SMM control protein annotation, biochemical, small-molecule microarray, Alexa647 label, 635/667 nm fluorescence (AID 1117); details: alpha-BTX-A647 binding fluorescence, higher = more signal
Sequence of Alpha-bungarotoxin (Bungarus multicinctus) (P60615 whole entry, looked up): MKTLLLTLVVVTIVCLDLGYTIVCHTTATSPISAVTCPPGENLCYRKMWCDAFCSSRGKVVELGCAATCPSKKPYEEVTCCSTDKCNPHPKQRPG

| Structure (SMILES) | composite z-score [1] | composite z-score [2] | composite z-score [3] | z-score [4] | composite z-score [5] | composite z-score [6] | composite z-score [7] | composite z-score [8] | composite z-score [9] | composite z-score [10] | composite z-score [11] | z-score [12] | composite z-score [13] | composite z-score [14] | composite z-score [15] | composite z-score [16] | composite z-score [17] | composite z-score [18] | composite z-score [19] | composite z-score [20] |
| --- | --- | --- | --- | --- | --- | --- | --- | --- | --- | --- | --- | --- | --- | --- | --- | --- | --- | --- | --- | --- |
| C=CCC(OC(C)=O)[C@@H]1[C@@H](N(Cc2ccc(-c3cccc(C(F)(F)F)c3)o2)C(=O)c2ccc(-c3ccccc3)cc2)c2cc(OCCCO)ccc2N1C(=O)Cc1ccc2ccccc2c1 (stereo not given in full) | -0.417 | -0.155 | 0.532 | -0.435 (inactive) | -0.186 | -1.22 | -0.782 | -0.116 | -0.403 | 0.841 | -0.267 | -1.09 | -0.458 | -0.248 | 0.277 | -0.0981 | 0.0204 | -0.144 | -0.115 | -0.153 |
| NCCCCCNC(=O)[C@H]1C[C@H]2C(=O)N3CCC[C@H]3C(=O)N2[C@H]1c1cccc(OCCO)c1 | 0.685 | 0.583 | 1.1 | 0.125 (inactive) | 0.68 | 0.703 | -0.525 | -0.515 | -0.331 | 0.896 | 1.32 | 0.5 | -0.397 | 1.35 | 0.684 | 0.0375 | 0.14 | -0.403 | 1.17 | 1.24 |
| CN1C2C=C(CCCO)C(C3C(=O)N(C(N)=O)C(=O)C32)C1C1CC1 (stereo not given) | -0.149 | -0.105 | 0.1 | 0.93 (inactive) | -0.0933 | -0.0699 | -0.0436 | -0.785 | 0.0144 | -0.393 | -0.071 | -0.225 | -0.645 | -0.495 | -0.458 | -0.0462 | 0.0062 | -0.102 | 0.474 | 0.0218 |
| O=C(Cc1ccccc1)[C@H]1C2C=CCCC(c3ccccc3)=C2CN1Cc1ccccc1 (stereo not given in full) | -0.313 | -0.138 | -0.191 | -0.445 (inactive) | -0.0435 | -0.117 | -0.097 | -0.137 | 0.191 | 0.707 | -0.75 | -0.576 | 0.174 | -0.185 | -0.354 | -0.0566 | -0.124 | 0.0326 | 0.163 | -0.0051 |
| Cc1ccc(C(C)CC(O)C2C=CC3C(=O)N(c4ccccc4)C(=O)C3N2Nc2ccccc2)o1 (stereo not given) | 0.844 | 1.01 | 0.693 | -0.392 (inactive) | 0.981 | 1.28 | 0.554 | 1.2 | -0.174 | 0.843 | 1.44 | -0.741 | 0.285 | 1.3 | 0.125 | 0.0802 | 0.308 | 1.5 | 0.789 | 1.3 |
| CCCCCN1CC=CC23O[C@@H]4C=CCCOC(=O)C4[C@H]2C(=O)N(CCCCCCO)[C@@H]3C1=O (stereo not given in full) | 0.788 | -0.467 | -0.272 | 2.61 (inactive) | 0.0027 | -0.284 | -0.547 | -1.01 | -0.69 | -0.206 | 0.521 | 0.525 | -0.287 | -0.711 | -0.533 | -0.168 | -0.0769 | -0.316 | 0.564 | -0.675 |
| CC(c1ccccc1)C(O)C1C=CC2C(=O)N(C)C(=O)C2N1Nc1ccccc1 (stereo not given) | 1.25 | 1.04 | 1.2 | 1.31 (inactive) | 0.663 | 0.515 | 0.0188 | 0.359 | -0.452 | 0.965 | 1.23 | -0.684 | -0.541 | 2 | 0.735 | 0.157 | 0.208 | 0.462 | 0.694 | 2.06 |
| COc1ccc([Si](C)(C)[C@@H]2[C@@H](CCO)O[C@]3(C(=O)N(Cc4ccccc4)c4ccc(NC(=O)[C@H](C)O)cc43)[C@H]2C)cc1 | 0.728 | -0.106 | -0.147 | -1.75 (inactive) | 0.867 | 1.29 | 0.778 | 1.14 | 0.43 | -0.159 | 1.35 | -5.08 | 0.387 | 1.46 | -0.153 | 0.0559 | -0.0738 | -0.0428 | 1.5 | 0.484 |
| NCCCCCCNC(=O)[C@@H]1C[C@@H]2C(=O)N[C@@H](CCCCN)C(=O)N2[C@@H]1c1ccc(O)cc1 | 1.32 | 0.13 | 0.462 | -1.48 (inactive) | 0.523 | 0.456 | 0.456 | 0.27 | 1.16 | 0.899 | 1.31 | -0.31 | 0.642 | -0.301 | 0.0301 | -0.172 | 0.12 | -0.0087 | 1.66 | -1.03 |
| O=C1N(Cc2ccccc2)c2ccccc2C[C@]12N=C(c1ccc(OCCCO)cc1)O[C@@H]2c1ccccc1 | 0.25 | 0.035 | 0.333 | 0.214 (inactive) | 0.796 | 0.914 | 0.498 | 0.935 | 0.271 | 0.736 | 0.732 | -3.02 | 0.133 | 0.51 | -0.249 | -0.0179 | -0.332 | -0.356 | -0.0883 | 0.743 |
| CCOC(=O)C[C@H]1[C@H](OC(=O)Cc2ccc3c(c2)OCO3)[C@@H](NC(=O)C2CCCCC2)c2cc(OCCCO)ccc2N1C(=O)c1ccccc1 | 0.0882 | -0.173 | -0.265 | -0.664 (inactive) | 0.27 | -0.0848 | 0.073 | 0.145 | 0.351 | 0.193 | 0.232 | -0.509 | -0.684 | 0.379 | 0.389 | -0.1 | -0.147 | -0.272 | 0.653 | 0.262 |
| COc1ccc([Si](C)(C)[C@@H]2[C@@H](CC(=O)N3Cc4ccccc4C[C@H]3CO)O[C@]3(C(=O)N(Cc4ccc(N5C(=O)c6cccc7cccc5c67)cc4)c4ccccc43)[C@H]2C)cc1 | 0.68 | -0.0502 | -0.0445 | 1.54 (inactive) | 1.31 | 1.27 | 1.2 | 1.24 | 1.12 | 0.772 | 1.35 | -3.96 | 0.987 | 0.318 | -0.512 | -0.0585 | 0.0952 | 0.251 | 1.04 | 0.964 |
| COc1ccc(C(=O)Nc2ccc(CN3C(=O)[C@]4(O[C@H](CC(=O)N5Cc6ccccc6C[C@H]5CO)[C@@H]([Si](C)(C)c5ccc(OC)cc5)[C@@H]4C)c4ccccc43)cc2)cc1 | 1.57 | -0.196 | -0.165 | -1.18 (inactive) | 1.06 | 0.837 | 0.749 | 0.833 | 0.786 | 0.518 | 1.33 | -3.58 | 0.575 | 0.301 | -0.376 | -0.128 | -0.232 | -0.31 | 0.795 | 1.31 |
| COCCOC(=O)N1C(=O)[C@@]2(c3cc(C#CCNC(N)=O)ccc31)[C@H](C(N)=O)[C@H]1C(=O)O[C@H](c3ccccc3)[C@H](c3ccccc3)N1[C@@H]2c1ccccc1OCCO | 1.16 | 0.0377 | 0.803 | 0.565 (inactive) | 1.07 | 0.782 | 0.302 | 1.31 | 0.78 | 1.11 | 0.989 | -0.814 | 0.467 | 0.318 | -0.304 | -0.129 | -0.0977 | -0.288 | 1.26 | 1.06 |
| CCCCN1CC=CC23O[C@@H]4/C=C\CCC(C)OC(=O)C4[C@H]2C(=O)N(CCCO)[C@@H]3C1=O (stereo not given in full) | 1.16 | -0.235 | 0.662 | 0.239 (inactive) | -1.13 | -0.496 | -0.983 | -1.04 | -1.37 | -0.372 | -0.169 | -0.398 | -0.949 | -0.0083 | 0.458 | -0.252 | 0.535 | -0.362 | -0.318 | -0.566 |
